Screens: PubChem, National Center for Advancing Translational Sciences (NCATS)
Rows were chosen to be rich in hits. Some 2.8% of all compounds tested hit in one or more screens of this group.
DRD3 agonist = qHTS of D3 Dopamine Receptor Agonist: qHTS. 0.58% of 410,000 active. D3R DiscoveRx beta-arrestin cells, luminescence, 90 min. max activation, %; in the data active = max activation above about 30%; also: 0% is about no effect
Target sequence (P35462 whole entry, looked up): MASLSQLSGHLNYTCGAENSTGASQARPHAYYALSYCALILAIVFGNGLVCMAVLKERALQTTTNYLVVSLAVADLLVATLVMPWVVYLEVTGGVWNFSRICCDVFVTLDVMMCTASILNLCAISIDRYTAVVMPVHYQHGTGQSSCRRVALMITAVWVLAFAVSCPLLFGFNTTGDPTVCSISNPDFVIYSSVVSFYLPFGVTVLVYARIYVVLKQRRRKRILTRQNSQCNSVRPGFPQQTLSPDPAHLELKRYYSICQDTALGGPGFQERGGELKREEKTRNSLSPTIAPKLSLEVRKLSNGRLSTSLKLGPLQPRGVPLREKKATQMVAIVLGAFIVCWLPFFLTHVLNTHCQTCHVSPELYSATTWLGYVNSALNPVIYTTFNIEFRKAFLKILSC
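Cells at 1500/well, incubated overnight, then treated with pinned compounds (dopamine as control) for 90 min at 37 degrees C. DiscoveRx reagent added for 30 - 60 minutes at room temperature; luminescence read.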
CBFb-RUNX1 inh = qHTS Assay for Compounds Blocking the Interaction Between CBF-beta and RUNX1 for the Treatment of Acute Myeloid Leukemia; 230,000 tested, under 10 active; Runt-related transcription factor 1 (Homo sapiens) + Core-binding factor subunit beta …; Potency, µM (highest dose often 59.8 µM), for the others: at the highest dose activity, negative = inhibition, usual class: inhibitors; AlphaScreen CBFb-His/RUNX1-biotin binding, biochemical; also: % of control where 0% means no effect
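Proteins preincubated together for 20 min at RT before compound addition; 15 min later, nickel and streptavidin beads were added and left 90 min prior to AlphaScreen measurement.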
MBNL1 CUG block = qHTS Assay for Inhibitors of MBNL1-poly(CUG) RNA binding | TR-FRET MBNL1-His/biotin-(CUG)12 binding, 665/545 ratio | 0.036% of 280,000 active | Muscleblind-like protein 1 (Homo sapiens), Q9NR56 | Potency, µM (highest dose often 57.5 µM), for the others: at the highest dose activity change, negative = inhibition, most hits filed as inhibitors; active = well fitted inhibition curve with a large enough effect in the signal ratio, with a control signal flat, not every such curve was filed as active; inconclusive = small, poorly fitted or top-dose-only effect, or effect the other way, or a change in a side signal; inactive = no such curve, though single readings can be large or run the other way; the % refers to the signal ratio; also: potency is read from the fitted curve at half-maximal effect; % is scaled to controls: 0 for no effect and ±100 for the full control effect
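Inhibition of protein-RNA binding appears as loss of TR-FRET between terbium anti-His antibody on MBNL1-His and streptavidin-XL665 on biotin-(CUG)12. Activity is normalized to buffer-only and uninhibited-complex controls.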
Integrin act MD = qHTS for Activators of Integrin-Mediated Alleviation for Muscular Dystrophy; Potency, µM (series often up to 38.3 µM), for the others: at the highest dose activation, actives largely listed as activators; alpha7betagal myoblasts, beta-gal FDG fluorescence, 48 h; AID 624291, 2012; 0.064% of 350,000 active;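 also: potency is read from the fitted curve at half-maximal effect; 100% = response of the positive control SU9516; nearly all actives have a fitted effect of over 60% in size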
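Alpha7betagal+/- myoblasts (passage 13) were plated 16-24 hr, then exposed to compounds (1:260 dilution of DMSO stock) for 48 hours at 37C. After MPER lysis, β-galactosidase reporter activity was read as FDG fluorescence (ex 480/em 540) after 30 minutes.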
D3 antag = qHTS of D3 Dopamine Receptor Antagonist: qHTS. D(3) dopamine receptor (Homo sapiens), P35462. D3R cells, DiscoveRx beta-arrestin luminescence, antagonist mode; stronger effect = lower value. max response, negative = inhibition, %. 2.5% of 360,000 active. AID 652054, 2013; in the data active = max response below about -50%; inconclusive = no clear call, values can overlap the other calls; also: % is scaled to controls: 0 for no effect and ±100 for the full control effect
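Cells plated overnight at 1500 cells/well, then exposed to library compounds with dopamine controls for 90 minutes at 37 degrees C. DiscoveRx reagent added for 30–60 minutes at room temperature; luminescence read, quantitative HTS format.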
PTHR1 ag = qHTS for PTHR1 Agonists: Primary Screen; Parathyroid hormone/parathyroid hormone-related peptide receptor (Homo sapiens), Q03431; HEK293 GP2 PTHR1 cells, GloSensor cAMP luminescence, 1 h; Potency, µM (doses to about 115 µM), inactives show top-dose activation, actives largely listed as activators; 0.075% of 410,000 active; AID 743266, 2014; also: potency is read from the fitted curve at half-maximal effect; nearly all actives have a fitted effect of over 55% in size
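HEK-293-derived GP2 cells expressing PTHR1 and a GloSensor cAMP reporter, 3,000/well, plated overnight, given luciferin plus IBMX (each 0.5 mM as added) for 1 h at 37 °C, then compound for 1 h at 37 °C. Luminescence was read after 15 min at room temperature.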
* hit, by the source's call; i = inactive; ? = inconclusive; . = not tested or not shown; [ ] = remark or other dose. Unless noted, calls follow the shape of the dose curve; as a rule, active = well fitted curve in the direction sought with a large enough effect; inconclusive = small, poorly fitted or top-dose-only effect, or another doubt; inactive = no such curve, though single readings can be large; an effect the other way counts as inactive or inconclusive.

SMILES	DRD3 agonist	CBFb-RUNX1 inh	MBNL1 CUG block	Integrin act MD	D3 antag	PTHR1 ag
O=C1C2C3C=CC(C3)C2C(=O)N1/N=C/c1cc(Br)cc([N+](=O)[O-])c1O (stereo not drawn)	-17	12%	19%	-4%	-68*	-8%[57.5 µM]
CN1CCc2c(sc(/N=C/c3c[nH]c4ccccc34)c2C(N)=O)C1	-21	17%	?	0%	-52*	i
CC(=O)c1cc(-c2ccc(F)cc2)n(CC(=O)NC2CCC(C)CC2)c1C (stereo not drawn)	0	.	.	.	.	i
Cc1ccc(S(=O)(=O)Nc2cccc3cccnc23)c([N+](=O)[O-])c1	-11	?	13%	-57%	-56*	-23%
COc1cc([N+](=O)[O-])cc(/C=N/NC(=O)CSc2ccccn2)c1O	-16	-25%	?	-27%	-52*	-10%
COc1ccc(C2=C(C#N)C(=O)OC2)cc1	1	2%	-2%	-17%	-56*	i
CC(C)(C)C(=O)Nc1nnc([C@H]2C[C@H](O)[C@@H](CO)O2)s1	7	.	.	.	16	-25%
CCOC(=O)SC1=N/C(=C\c2ccc(N(C)C)cc2)C(=O)S1	-45	-24%	?	-14%	-54*	?
CC(=O)NC(CSC(CC(=O)c1ccco1)c1ccc(C)cc1)C(=O)O (stereo not drawn)	-6	4%	-2%	?	?	-33%
CC1CCN(CCCNC(=O)c2ccc(CSCc3cccc(Cl)c3)o2)CC1	-60	-2%	-11%	-63%	-62*	-15%
COc1ccc(OC)c(C2C(C(=O)c3cccs3)=C(O)C(=O)N2c2cc(C)on2)c1 (stereo not drawn)	4	4%	?	23%	-69*	i
CC(C)CNC(=O)C1(C)CCCN1C(=O)c1cccnc1Oc1ccccc1 (stereo not drawn)	-3	.	.	.	-2	?
CS(=O)(=O)Nc1cccc(C2=NN(C(=O)c3ccccc3Cl)C(c3ccccc3O)C2)c1 (stereo not drawn)	3	-5%	1%	-3%	15	-8%
O=C(c1ccc(F)cc1)N1C2CCC1CC(O)(c1ccc(F)cc1)C2 (stereo not drawn)	-10	-1%	2%	12%	-54*	-12%
CN(c1ccccc1)S(=O)(=O)c1ccc(C(=O)Nc2nnc(-c3ccc(F)cc3)o2)cc1	-4	1%	-3%	-9%	-88*	-29%[57.5 µM]
COc1cccc(-c2cc(CC3(O)CCN(CCCc4ccccc4)CC3)on2)c1	-3	.	-3%	-49%	-96*	26%
O=C1CC(c2ccccc2)CC(O)=C1C=Nc1ccccc1Cl (stereo not drawn)	-16	4%	-17%	-8%	-81*	i
COc1ccc(-n2c(=O)c3sc4ccccc4c3n(Cc3ccccc3C)c2=O)cc1OC	11	.	.	.	.	i
COc1cnc(-c2ccccn2)nc1Sc1ccccc1Cl	-8	?	4%	-10%[7.66 µM]	-68*	i
Cc1cccnc1CCNC(=O)c1ccc(OC2CCN(Cc3ccccn3)CC2)cc1	-5	.	-2%	-16%	-13	i
CCc1nnc(NC(=O)c2ccc(S(=O)(=O)N(C)Cc3ccccc3)cc2)o1	-1	.	5%	-11%	-1	-21%
CCCS(=O)(=O)NC(=O)C1(C)CCN(C(=O)COc2ccc(Cl)cc2Cl)C1 (stereo not drawn)	76*	.	.	.	14	-17%
O=C(NCc1ccccc1)c1ccc(NC(=O)C2CCC2)cc1	4	.	.	20%	8	i
C[C@H]1CN=C(N(C)C)N1CCC1CCCCC1	3	.	.	0%	3	i
CC12CCC(C(=O)N(CCCN3CCN(Cc4ccccc4)CC3)C1=O)C2(C)C (stereo not drawn)	-13	-3%	-7%	-17%	-18	-13%
SMILES	DRD3 agonist	CBFb-RUNX1 inh	MBNL1 CUG block	Integrin act MD	D3 antag	PTHR1 ag
CCOc1ccc(/C=C2\SC(=S)N(CCC(=O)O)C2=O)cc1	2	5%	?	15%	3	-29%
CCN(CC)C(=O)C1CCCN(Cc2sccc2C)C1 (stereo not drawn)	-20	-4%	-19%	-2%	-63*	i
COc1ccc(C(=O)C2CCN(CC(=O)Nc3ccc(C)cc3)CC2)cc1	-31	.	-23%	3%	-113*	-17%
COC(=O)C1=C(C)N(Cc2ccccc2)[C@]23O[C@](C(=O)OC)(C(=O)N2C1c1ccccc1)C(C(=O)OC)C3C(=O)OC (stereo partly drawn)	.	2%[13.1 µM]	.	.	.	.
Cc1cc(S(=O)(=O)NCC(c2ccc3c(c2)OCO3)N2CCOCC2)ccc1F (stereo not drawn)	4	.	.	-6%	11	-26%
O=C(O)CN(c1ccccc1)S(=O)(=O)c1cc(C(F)(F)F)cc(C(F)(F)F)c1	-9	3%	.	?	-8	20%
Cc1cc(C)n(-c2nc(SCCN(C)C)c3c4c(sc3n2)CCCC4)n1	-16	-9%	-6%	-61%	-71*	-4%
CCOc1ccc(-n2c(=O)c3c(C)c(C)sc3n(Cc3c(F)cccc3Cl)c2=O)cc1	9	.	.	.	.	i
Nc1ccc2c(c1)N1CCN=C1S2	-2	1%	5%	0%	-64*	-8%
CCCCN(CC)CCNC(=O)C1c2cc(OC)c(OC)cc2C(=O)N2CCc3ccccc3C12 (stereo not drawn)	3	-1%	5%	1%	-76*	i
Cc1ccnc(NC(=O)CCC(=O)N(CC(=O)NC(C)(C)C)c2ccc3c(c2)OCO3)c1	-7	.	-4%	15%	7	-33%
CCOc1ccc(Nc2ncnc3c2cnn3C)cc1	3	.	-6%	-5%	3	i
COc1cc(/C=c2\sc3n(c2=O)C(c2ccccc2)C(c2ccccc2)=NN=3)ccc1O (stereo not drawn)	-9	-23%	12%	-19%	-76*	i
C=CCc1cc(Cl)ccc1OCCCNC(C)C	-44	6%	-2%	?	?	i
CCCC(CCC)C(N)=O	58*	.	.	.	.	.
CCN1CCN(c2nc(Nc3ccccc3F)nc(N)c2[N+](=O)[O-])CC1	-17	4%	9%	-26%	-63*	5%
Cc1ccc(C(=O)NCCN2CCC(n3c(=O)[nH]c4ccccc43)CC2)cc1C	-17	.	.	.	-111*	-36%
O=C1c2ccccc2S(=O)(=O)N1CCS(=O)(=O)c1ccc(F)cc1	87*	.	-13%	8%	-17	2%
